Test results as given in PubChem BioAssay (EPA / NIEHS).
Results filed as inconclusive are left out. Active and inactive are the calls of the source. The calls were made as follows, unless noted: active = hit-call score of the fitted dose curve at least 0.9, where 1 is the maximum; inconclusive = response in the unintended direction; inactive = score below 0.9.

read-out: X-box binding protein 1 (XBP1), XBP1 (gene 7494); experiment: LTEA_HepaRG_XBP1: Life Technologies and Expression Analysis (LTEA) Assay for X-box binding protein 1 (XBP1) using HepaRG (AID 2283540; active = hit-call score of the fitted dose curve at least 0.9, where 1 is the maximum; inactive = score below 0.9); details: mRNA level, 48 h; actives raise or lower the signal
Method in brief: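 Human HepaRG monolayers receive test chemical for 48 h across an eight-point half-log series starting at 100 uM. XBP1 mRNA gain or loss is scored against DMSO by qRT-PCR.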

| Compound | outcome | AC50 |
| --- | --- | --- |
| O=C(O)CCN(C1(C(=O)NO)CCCC1)S(=O)(=O)c1ccc(Oc2ccc(F)cc2)cc1 | inactive | – |
| Cc1ccc(N)cc1O | inactive | – |
| CCCC(=O)OCC | inactive | – |
| CC1=CC(=O)CC(C)(C)C1 | inactive | – |
| COC(=O)CC(=O)OC | inactive | – |
| CCCCC(CC)COC(=O)c1ccc(C(=O)OCC(CC)CCCC)cc1 (centres undefined) | inactive | – |
| COc1ccc2sc(C(=O)Nc3nnn[nH]3)c(OC(C)C)c2c1 | inactive | – |
| Cc1c(-c2cccnc2)c2ccccc2n1CCCCC(=O)O | inactive | – |
| CCc1cc(SCc2sc(-c3ccc(C(F)(F)F)cc3)nc2CN2CCN(c3ccc(OC)cc3)CC2)ccc1OCC(=O)O | – | 94 µM (active) |
| CCOC(=O)COc1ccc2c(c1)CC(NCC(O)c1cccc(Cl)c1)CC2 (centres undefined) | – | 45.8 µM (active) |
| CCOc1cccc(-n2cc(C(=O)N3CCN(c4cc(C(=O)O)c5ccccc5c4)CC3)nc2-c2ccc(C)cc2)c1 | – | 88.1 µM (active) |
| COCCOc1cc2cc(C(=O)NC3CCN(C(C)C)CC3)n(CC(=O)Nc3ccc(Cl)cn3)c2cn1 | – | 12.1 µM (active) |

read-out: not listed separately; experiment: LTEA_HepaRG_LDH_cytotoxicity: Cytotoxicity Assessment in the Life Technologies and Expression Analysis (LTEA) Assay (AID 2283563); details: not given;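 as to AC50: LDH activity released into spent culture medium as a marker of cell death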
Method in brief: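 Human HepaRG hepatic cells are treated with test chemicals for 48 h at up to 100 uM in 0.5% DMSO. Cytotoxicity is scored from medium LDH against the vehicle control.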

| Compound | AC50 | outcome |
| --- | --- | --- |
| COc1cccc(-c2ccc(/C=C\CN3CCCCCC3)cc2Cl)c1 | 68.8 µM (active) | – |
| CC[C@H]1CC[C@H](NCc2cc3c(cc2OC)[C@H]2C[C@H]2C(=O)N3C)[C@H](c2ccccc2)N1 | – | inactive |
| CCCCCCCCO | – | inactive |
| Fc1ccccc1[C@@H](F)COC1CCC(Nc2ncnc3[nH]ncc23)CC1 (some centres undefined) | – | inactive |
| CNCc1ccc(NC(=O)c2c[nH]c3c2C(=O)CCC3)cc1 | – | inactive |
| O=c1[nH]c2ccc(S(=O)CCN3CCC(Cc4ccc(F)cc4)CC3)cc2o1 (centres undefined) | – | inactive |
| CCOC(=O)c1ccc(C2CCC(NC[C@H](O)COc3ccc(O)c(NS(C)(=O)=O)c3)CC2)cc1 (some centres undefined) | – | inactive |
| CCN(C(=O)c1cc(C)cc(OC[C@H](C)Nc2ccncc2)c1)C(C)C | 49.7 µM (active) | – |
| Cc1ccc(O)cc1 | – | inactive |
| CNS(=O)(=O)c1cc(C(=O)N2CCC(CCN3C4CCC3CC(n3c(C)nc5ccccc53)C4)(c3cccc(F)c3)CC2)c(Cl)cc1F (centres undefined) | 32.2 µM (active) | – |
| CC(C)CCO | – | inactive |
| CN(C)c1ccc(Cc2ccc(N(C)C)cc2)cc1 | – | inactive |
| CCNc1ccccc1 | – | inactive |
| CCn1nc(Cc2ccccc2)cc1C1CCN(C[C@H]2C[C@H](N(C)[C@@H](C(=O)O)C(C)C)C[C@@H]2c2cccc(F)c2)CC1 | – | inactive |
| CC(C)CCCCCCOC(=O)c1ccc(C(=O)OCCCCCCC(C)C)c(C(=O)OCCCCCCC(C)C)c1 | – | inactive |
| CC(C)=CCC/C(C)=C/CO | – | inactive |
| CC(=O)c1ccc2c(c1)[C@H](NC(=O)c1ccc(F)cc1)[C@@H](O)C(C)(C)O2 | – | inactive |
| O=C(O)CCN(C1(C(=O)NO)CCCC1)S(=O)(=O)c1ccc(Oc2ccc(F)cc2)cc1 | – | inactive |
| Cc1ccc(N)cc1O | – | inactive |
| CCCC(=O)OCC | – | inactive |
| CC1=CC(=O)CC(C)(C)C1 | – | inactive |
| COC(=O)CC(=O)OC | – | inactive |
| CCCCC(CC)COC(=O)c1ccc(C(=O)OCC(CC)CCCC)cc1 (centres undefined) | – | inactive |
| COc1ccc2sc(C(=O)Nc3nnn[nH]3)c(OC(C)C)c2c1 | – | inactive |
| Cc1c(-c2cccnc2)c2ccccc2n1CCCCC(=O)O | – | inactive |
| CCc1cc(SCc2sc(-c3ccc(C(F)(F)F)cc3)nc2CN2CCN(c3ccc(OC)cc3)CC2)ccc1OCC(=O)O | 16.2 µM (active) | – |
| CCOC(=O)COc1ccc2c(c1)CC(NCC(O)c1cccc(Cl)c1)CC2 (centres undefined) | – | inactive |
| CCOc1cccc(-n2cc(C(=O)N3CCN(c4cc(C(=O)O)c5ccccc5c4)CC3)nc2-c2ccc(C)cc2)c1 | 36.3 µM (active) | – |
| COCCOc1cc2cc(C(=O)NC3CCN(C(C)C)CC3)n(CC(=O)Nc3ccc(Cl)cn3)c2cn1 | 59.3 µM (active) | – |

system: not listed separately; experiment: TOX21_p53_BLA_p2_viability: Viability Assessment in the Tox21 HCT-116 p53 Agonism Beta-lactamase Assay, Phase 2 (AID 2283591); details: not given;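 also: compound exposure lasted 16 h at 37 °C; actives lower the ATP signal meaning cytotoxicity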
Method in brief: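 HCT-116 p53-bla cells (4000/well) rested 5 h at 37C, then received compounds in DMSO (217-fold dilution) for 16 h at 37C, 5% CO2. After the CCF4 read, CellTiter-Glo was added; ATP luminescence was read after 30 min at room temperature.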

| Compound | AC50 | outcome |
| --- | --- | --- |
| COc1cccc(-c2ccc(/C=C\CN3CCCCCC3)cc2Cl)c1 | 57.8 µM (active) | – |
| CC[C@H]1CC[C@H](NCc2cc3c(cc2OC)[C@H]2C[C@H]2C(=O)N3C)[C@H](c2ccccc2)N1 | – | inactive |
| CCCCCCCCO | – | inactive |
| Fc1ccccc1[C@@H](F)COC1CCC(Nc2ncnc3[nH]ncc23)CC1 (some centres undefined) | – | inactive |
| CCOC(=O)c1ccc(C2CCC(NC[C@H](O)COc3ccc(O)c(NS(C)(=O)=O)c3)CC2)cc1 (some centres undefined) | 70.1 µM (active) | – |
| CCN(C(=O)c1cc(C)cc(OC[C@H](C)Nc2ccncc2)c1)C(C)C | – | inactive |
| CNS(=O)(=O)c1cc(C(=O)N2CCC(CCN3C4CCC3CC(n3c(C)nc5ccccc53)C4)(c3cccc(F)c3)CC2)c(Cl)cc1F (centres undefined) | 26.9 µM (active) | – |
| CC(C)CCO | – | inactive |
| CCCCC(CC)COC(=O)CCCCCCCCC(=O)OCC(CC)CCCC (centres undefined) | – | inactive |
| CN(C)c1ccc(Cc2ccc(N(C)C)cc2)cc1 | – | inactive |
| CCNc1ccccc1 | – | inactive |
| CCn1nc(Cc2ccccc2)cc1C1CCN(C[C@H]2C[C@H](N(C)[C@@H](C(=O)O)C(C)C)C[C@@H]2c2cccc(F)c2)CC1 | – | inactive |
| CC(C)CCCCCCOC(=O)c1ccc(C(=O)OCCCCCCC(C)C)c(C(=O)OCCCCCCC(C)C)c1 | – | inactive |
| CC(C)=CCC/C(C)=C/CO | – | inactive |
| CC(=O)c1ccc2c(c1)[C@H](NC(=O)c1ccc(F)cc1)[C@@H](O)C(C)(C)O2 | – | inactive |
| Cc1ccc(N)cc1O | – | inactive |
| CC1=CC(=O)CC(C)(C)C1 | – | inactive |
| COC(=O)CC(=O)OC | – | inactive |
| CCCCC(CC)COC(=O)c1ccc(C(=O)OCC(CC)CCCC)cc1 (centres undefined) | – | inactive |
| COc1ccc2sc(C(=O)Nc3nnn[nH]3)c(OC(C)C)c2c1 | 13.2 µM (active) | – |
| CCc1cc(SCc2sc(-c3ccc(C(F)(F)F)cc3)nc2CN2CCN(c3ccc(OC)cc3)CC2)ccc1OCC(=O)O | 7.48 µM (active) | – |
| CCOC(=O)COc1ccc2c(c1)CC(NCC(O)c1cccc(Cl)c1)CC2 (centres undefined) | 67.3 µM (active) | – |
| CCOc1cccc(-n2cc(C(=O)N3CCN(c4cc(C(=O)O)c5ccccc5c4)CC3)nc2-c2ccc(C)cc2)c1 | 10.6 µM (active) | – |
